From PubChem BioAssay (NCATS)
Records with an inconclusive call do not appear. The source made the active and inactive calls. The call rests on the fitted dose curve; in most records, active means well fitted curve in the direction sought with a large enough effect; inconclusive means small, poorly fitted or top-dose-only effect, or another doubt; inactive means no such curve, though single readings can be large; an effect the other way counts as inactive or inconclusive.

What was measured:
[1] = Quantitative High-Throughput drug screen in 47 multiple myeloma cell lines against the NCATS MIPE library collection: FR4_PLB cell viability assay (AID 1918924; further: nearly all actives have a fitted effect of over 35% in size; further: potency means the concentration at half of the fitted maximal effect)
Outline: (§1)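 Myeloma cells (500 per well) were exposed to MIPE 4.0 compounds by pin transfer and incubated 48 hours at 37C, 5% CO2. Viability was read as ATP by CellTiter-Glo luminescence, normalised to DMSO (100%) and media-only (0%) wells.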

[2] = Quantitative High-Throughput drug screen in 47 multiple myeloma cell lines against the NCATS MIPE library collection: EJM_DSMZ cell viability assay (AID 1918926; further: nearly all actives have a fitted effect of over 30% in size; further: potency means the concentration at half of the fitted maximal effect)
Outline: (§2)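 Steps: seed 500 cells per well; pin-transfer MIPE 4.0 library; incubate 48 h at 37C, 5% CO2, humidified; add CellTiter-Glo, 5 min room temperature; read luminescence.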

[3] = Quantitative High-Throughput drug screen in 47 multiple myeloma cell lines against the NCATS MIPE library collection: ARD_JJKsccE7 cell viability assay (AID 1918929; further: potency means the concentration at half of the fitted maximal effect)
Outline: as §2

[4] = Quantitative High-Throughput drug screen in 47 multiple myeloma cell lines against the NCATS MIPE library collection: Karpas620_DSMZ cell viability assay (AID 1918959); further: nearly all actives have a fitted effect of over 30% in size; further: potency means the concentration at half of the fitted maximal effect
Outline: as §1

[5] = Quantitative High-Throughput drug screen in 47 multiple myeloma cell lines against the NCATS MIPE library collection: KMM1_JCRB cell viability assay (AID 1918960); further: nearly all actives have a fitted effect of over 30% in size; further: potency means the concentration at half of the fitted maximal effect;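 on viability (% of DMSO): 100% = DMSO-treated cells and 0% = medium-only wells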
Outline: (§3)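 CellTiter-Glo luminescence after 48 h exposure gives viability, scaled between DMSO-only (100%) and media-only (0%) controls. Library compounds are pinned onto 500 myeloma cells per well, incubated at 37C with 5% CO2.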

[6] = Quantitative High-Throughput drug screen in 47 multiple myeloma cell lines against the NCATS MIPE library collection: KHM11_PLB cell viability assay (AID 1918962); further: nearly all actives have a fitted effect of over 35% in size; further: potency means the concentration at half of the fitted maximal effect
Outline: as §1

[7] = Quantitative High-Throughput drug screen in 47 multiple myeloma cell lines against the NCATS MIPE library collection: JIM3_ECACC cell viability assay (AID 1918963; further: nearly all actives have a fitted effect of over 35% in size; further: potency means the concentration at half of the fitted maximal effect)
Outline: as §1

[8] = Quantitative High-Throughput drug screen in 47 multiple myeloma cell lines against the NCATS MIPE library collection: JIM1_ECACC cell viability assay (AID 1918964)
Outline: as §2

[9] = Quantitative High-Throughput drug screen in 47 multiple myeloma cell lines against the NCATS MIPE library collection: INA6_PLB cell viability assay (AID 1918965; further: nearly all actives have a fitted effect of over 55% in size; further: potency means the concentration at half of the fitted maximal effect)
Outline: (§4)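 CellTiter-Glo ATP luminescence gave viability after 48 h compound treatment at 37C of 500 multiple myeloma cells per well. Normalisation used DMSO-only wells as 100% and media-only wells as 0% viability; primary qHTS of approved and investigational drugs.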

[10] = Quantitative High-Throughput drug screen in 47 multiple myeloma cell lines against the NCATS MIPE library collection: H1112_PLB cell viability assay (AID 1918967; further: nearly all actives have a fitted effect of over 30% in size; further: potency means the concentration at half of the fitted maximal effect)
Outline: as §2

[11] = Quantitative High-Throughput drug screen in 47 multiple myeloma cell lines against the NCATS MIPE library collection: Karpas25_ECACC cell viability assay (AID 1918968; further: nearly all actives have a fitted effect of over 35% in size; further: potency means the concentration at half of the fitted maximal effect)
Outline: as §2

[12] = Quantitative High-Throughput drug screen in 47 multiple myeloma cell lines against the NCATS MIPE library collection: KMS27_JCRB cell viability assay (AID 1918970); details: KMS27 myeloma cells, CellTiter-Glo ATP viability, 48 h; viability (% of DMSO): at 45.8 µM (top of the series); further: nearly all actives have a fitted effect of over 30% in size; further: potency means the concentration at half of the fitted maximal effect
Outline: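 ATP-based viability (CellTiter-Glo luminescence) is measured in cells treated 48 h with approved and investigational drugs at 37 °C. Controls are DMSO-only wells for full viability and media-only wells for none.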

[13] = Quantitative High-Throughput drug screen in 47 multiple myeloma cell lines against the NCATS MIPE library collection: ARP1_JJKsccF8 cell viability assay (AID 1918928; further: nearly all actives have a fitted effect of over 40% in size; further: potency means the concentration at half of the fitted maximal effect)
Outline: as §3

[14] = Quantitative High-Throughput drug screen in 47 multiple myeloma cell lines against the NCATS MIPE library collection: KMS12BM_JCRB cell viability assay (AID 1918971); further: nearly all actives have a fitted effect of over 35% in size; further: potency means the concentration at half of the fitted maximal effect
Outline: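 We plated 500 myeloma cells per well, pinned in MIPE 4.0 compounds, and incubated for 48 hours at 37C. ATP was then quantified with CellTiter-Glo, with DMSO and media-only wells defining 100% and 0%.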

[15] = Quantitative High-Throughput drug screen in 47 multiple myeloma cell lines against the NCATS MIPE library collection: AMO1_DSMZ cell viability assay (AID 1918927; further: nearly all actives have a fitted effect of over 30% in size; further: potency means the concentration at half of the fitted maximal effect)
Outline: as §2

[16] = Quantitative High-Throughput drug screen in 47 multiple myeloma cell lines against the NCATS MIPE library collection: Karpas417_ECACC cell viability assay (AID 1918961); details: Karpas417 myeloma viability, CellTiter-Glo ATP luminescence, 48 h; viability (% of DMSO): at 45.8 µM (top of the series); further: potency means the concentration at half of the fitted maximal effect
Outline: as §4

[17] = Quantitative High-Throughput drug screen in 47 multiple myeloma cell lines against the NCATS MIPE library collection: JJN3_DSMZ cell viability assay (AID 1918966; further: nearly all actives have a fitted effect of over 50% in size; further: potency means the concentration at half of the fitted maximal effect)
Outline: as §2

COc1ccc(C=CC(=O)Nc2ccccc2C(=O)O)cc1OC
active: Potency [9] 0.0019 µM
inactive: Potency [1] | Potency [2] | Potency [3] | Potency [4] | Potency [5] | Potency [6] | Potency [7] | Potency [8] | Potency [10] | Potency [11] | Potency [12]

C#CCN(C)CC1=Cc2ccccc2Oc2ccccc21
inactive: Potency [1] | Potency [2] | Potency [13] | Potency [4] | Potency [5] | Potency [7] | Potency [8] | Potency [10]
active: Potency [14] 16.6 µM

C[C@@H]1[C@H](C)CC[C@]2(C(=O)O)CC[C@]3(C)C(=CC[C@@H]4[C@@]5(C)CC[C@H](O)C(C)(C)[C@H]5CC[C@]43C)[C@@H]12
active: Potency [1] 42.9 µM | Potency [13] 42.9 µM | Potency [14] 19.1 µM
inactive: Potency [15] | Potency [3] | Potency [4] | Potency [5] | Potency [6] | Potency [7] | Potency [10] | Potency [11] | Potency [12]

COC(=O)Nc1ccc(-c2nc(N3CCOCC3)c3cnn(C4CCN(C(=O)OC)CC4)c3n2)cc1
active: Potency [1] 1.05 µM | Potency [2] 6.62 µM | Potency [13] 0.662 µM | Potency [3] 0.526 µM | Potency [5] 0.469 µM | Potency [16] 0.059 µM | Potency [6] 0.0833 µM | Potency [7] 0.264 µM | Potency [9] 0.0935 µM | Potency [17] 0.935 µM | Potency [10] 0.0662 µM | Potency [11] 0.0187 µM | Potency [12] 0.0833 µM | Potency [14] 0.935 µM

CCCCC(C)(C)[C@H](O)C=C[C@H]1[C@H](O)CC(=O)[C@H]1CC=CCCCC(=O)O
inactive: Potency [1] | Potency [3] | Potency [4] | Potency [8] | Potency [12]
active: Potency [2] 5.9 µM | Potency [13] 23.5 µM | Potency [7] 20.9 µM | Potency [9] 23.5 µM | Potency [11] 18.7 µM | Potency [14] 18.7 µM

Nc1ccn([C@@H]2O[C@H](CO)[C@@H](O)[C@H]2O)c(=O)n1
inactive: Potency [1] | Potency [2] | Potency [3] | Potency [5] | Potency [7] | Potency [14]

CO[C@H]1O[C@@H]2O[C@@]3(C)CC[C@@H]4[C@@H](C)CC[C@@H]([C@H]1C)[C@@]24OO3
active: Potency [2] 1.48 µM | Potency [15] 1.87 µM | Potency [13] 16.6 µM | Potency [5] 1.32 µM | Potency [9] 0.469 µM | Potency [17] 5.9 µM | Potency [10] 7.43 µM | Potency [11] 1.18 µM | Potency [14] 3.32 µM
inactive: Potency [1]

O=C1CCCC(=O)C1C(=O)c1ccc(C(F)(F)F)cc1[N+](=O)[O-]
inactive: Potency [1] | Potency [2] | Potency [15] | Potency [13] | Potency [4] | Potency [16] | Potency [6] | Potency [7] | Potency [9] | Potency [17] | Potency [10] | Potency [11] | Potency [12]
active: Potency [3] 6.62 µM | Potency [14] 0.166 µM

O=C(NCCCCN1CCOCC1)c1cc2ccccc2o1
inactive: Potency [1] | Potency [2] | Potency [13] | Potency [3] | Potency [4] | Potency [5] | Potency [6] | Potency [7] | Potency [17] | Potency [12]
active: viability (% of DMSO) [16] 159% | Potency [14] 0.0743 µM

CCCC1OC2C[C@@H]3[C@H]4CCC5=CC(=O)C=C[C@]5(C)[C@H]4C(O)C[C@]3(C)[C@]2(C(=O)CO)O1 (stereo not given in full)
active: Potency [2] 11.8 µM | Potency [13] 0.469 µM | Potency [3] 0.0118 µM | Potency [11] 0.0132 µM | Potency [14] 20.9 µM
inactive: Potency [1] | Potency [15] | Potency [4] | Potency [9] | Potency [10] | Potency [12]

O=C(O)C1=CO[C@@H](O[C@@H]2O[C@H](CO)[C@H](O)[C@H](O)[C@H]2O)[C@@H]2C(CO)=CC[C@H]12
inactive: Potency [1] | Potency [15] | Potency [13] | Potency [16] | Potency [7] | Potency [10] | Potency [11] | Potency [12]
active: Potency [2] 5.9 µM

CC(C)c1onc(-c2c(Cl)cccc2Cl)c1COc1ccc(C=Cc2cccc(C(=O)O)c2)c(Cl)c1
inactive: Potency [1] | Potency [2] | Potency [15] | Potency [13] | Potency [4] | Potency [5] | Potency [8] | Potency [9] | Potency [10] | Potency [12]

Cn1c(=O)c(Oc2ccc(F)cc2F)cc2cnc(NC3CCOCC3)nc21
active: Potency [3] 0.0074 µM | Potency [14] 16.6 µM
inactive: Potency [1] | Potency [2] | Potency [4] | Potency [7] | Potency [12]

CCC=CC[C@H]1C(=O)CC[C@@H]1CC(=O)OC
active: Potency [14] 2.35 µM
inactive: Potency [1] | Potency [2] | Potency [15] | Potency [13] | Potency [3] | Potency [5] | Potency [16] | Potency [7] | Potency [8] | Potency [9] | Potency [10] | Potency [11] | Potency [12]

CO[C@H]1/C=C\O[C@@]2(C)Oc3c(C)c(O)c4c(O)c(c(C=NN5CCN(C6CCCC6)CC5)c(O)c4c3C2=O)NC(=O)C(C)=CC=C[C@H](C)[C@H](O)[C@@H](C)[C@@H](O)[C@@H](C)[C@H](OC(C)=O)[C@H]1C
active: Potency [1] 0.372 µM | Potency [2] 0.833 µM | Potency [13] 10.5 µM | Potency [3] 1.05 µM | Potency [4] 0.264 µM | Potency [10] 1.18 µM | Potency [11] 0.0235 µM | Potency [14] 6.62 µM
